Source: the supplement of paper PMC6411743
± gives the standard deviation of the averaged measurements. Targets with the largest changes are over-represented here; the source holds about 6,500 in all.

Compound: Nc1ncnc2c1ncn2[C@@H]1O[C@H](COP(=O)(O)OP(=O)(O)OP(=O)(O)O)[C@@H](O)[C@H]1O [adenosine triphosphate]
Assay: NP40-soluble protein abundance relative to vehicle (solubility fold change) (ratio); higher = more soluble protein in presence of ATP
Method in brief: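 In three independent experiments, Jurkat crude lysate made by Dounce homogenisation was treated for 10 min at room temperature and then 3 min at 37 °C with eight concentrations ranging from 0.1 to 10 mM. It was then solubilised with 0.8% NP40 plus benzonase for 60 min at 4 °C and ultracentrifuged. The supernatant was TMT-labelled for LC-MS/MS, and each value is the fold change against the detergent-processed vehicle for the same replicate, using vsn-normalised intensities.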

Sequence of UniProt P07737 (P07737 whole entry): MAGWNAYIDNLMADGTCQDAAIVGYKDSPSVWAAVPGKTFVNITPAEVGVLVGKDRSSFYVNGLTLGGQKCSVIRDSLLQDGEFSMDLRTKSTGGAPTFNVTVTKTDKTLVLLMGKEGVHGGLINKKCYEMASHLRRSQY
Sequence of UniProt P01034 (P01034 whole entry): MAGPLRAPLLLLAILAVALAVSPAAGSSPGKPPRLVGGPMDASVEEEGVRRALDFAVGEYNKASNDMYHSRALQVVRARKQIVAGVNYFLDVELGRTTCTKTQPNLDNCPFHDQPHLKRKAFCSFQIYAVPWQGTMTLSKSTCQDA
Sequence of UniProt P35251 (P35251 whole entry): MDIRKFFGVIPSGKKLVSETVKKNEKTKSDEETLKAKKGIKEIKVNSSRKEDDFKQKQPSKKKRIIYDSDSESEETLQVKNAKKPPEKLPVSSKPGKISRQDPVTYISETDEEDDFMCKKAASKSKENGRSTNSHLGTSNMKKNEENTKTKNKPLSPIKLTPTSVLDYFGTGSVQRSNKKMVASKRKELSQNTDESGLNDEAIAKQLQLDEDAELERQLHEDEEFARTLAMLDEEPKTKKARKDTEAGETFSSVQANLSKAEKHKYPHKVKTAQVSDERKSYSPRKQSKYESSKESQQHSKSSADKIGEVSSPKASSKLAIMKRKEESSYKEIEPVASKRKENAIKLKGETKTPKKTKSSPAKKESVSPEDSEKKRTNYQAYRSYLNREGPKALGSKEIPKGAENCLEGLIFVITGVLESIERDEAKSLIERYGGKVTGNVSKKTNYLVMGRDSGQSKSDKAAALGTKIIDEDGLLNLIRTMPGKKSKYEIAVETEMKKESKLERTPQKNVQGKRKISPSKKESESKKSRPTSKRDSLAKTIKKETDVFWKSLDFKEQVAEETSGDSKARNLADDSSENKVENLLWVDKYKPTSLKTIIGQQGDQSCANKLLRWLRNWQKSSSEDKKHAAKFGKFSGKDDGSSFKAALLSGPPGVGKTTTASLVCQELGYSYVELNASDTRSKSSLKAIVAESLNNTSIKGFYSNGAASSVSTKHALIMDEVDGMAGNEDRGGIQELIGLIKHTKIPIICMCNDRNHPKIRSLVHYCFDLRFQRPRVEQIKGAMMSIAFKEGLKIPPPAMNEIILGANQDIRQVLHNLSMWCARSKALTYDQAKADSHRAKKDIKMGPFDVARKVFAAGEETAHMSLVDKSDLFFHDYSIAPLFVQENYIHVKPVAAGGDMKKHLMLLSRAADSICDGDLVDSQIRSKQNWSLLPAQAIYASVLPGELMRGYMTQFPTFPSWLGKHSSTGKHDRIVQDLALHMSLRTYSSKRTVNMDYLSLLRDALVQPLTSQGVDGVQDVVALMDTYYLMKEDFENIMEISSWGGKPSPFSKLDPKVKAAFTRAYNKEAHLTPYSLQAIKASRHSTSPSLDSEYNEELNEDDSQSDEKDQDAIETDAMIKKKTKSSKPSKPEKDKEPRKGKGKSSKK
Sequence of UniProt Q01826 (Q01826 whole entry): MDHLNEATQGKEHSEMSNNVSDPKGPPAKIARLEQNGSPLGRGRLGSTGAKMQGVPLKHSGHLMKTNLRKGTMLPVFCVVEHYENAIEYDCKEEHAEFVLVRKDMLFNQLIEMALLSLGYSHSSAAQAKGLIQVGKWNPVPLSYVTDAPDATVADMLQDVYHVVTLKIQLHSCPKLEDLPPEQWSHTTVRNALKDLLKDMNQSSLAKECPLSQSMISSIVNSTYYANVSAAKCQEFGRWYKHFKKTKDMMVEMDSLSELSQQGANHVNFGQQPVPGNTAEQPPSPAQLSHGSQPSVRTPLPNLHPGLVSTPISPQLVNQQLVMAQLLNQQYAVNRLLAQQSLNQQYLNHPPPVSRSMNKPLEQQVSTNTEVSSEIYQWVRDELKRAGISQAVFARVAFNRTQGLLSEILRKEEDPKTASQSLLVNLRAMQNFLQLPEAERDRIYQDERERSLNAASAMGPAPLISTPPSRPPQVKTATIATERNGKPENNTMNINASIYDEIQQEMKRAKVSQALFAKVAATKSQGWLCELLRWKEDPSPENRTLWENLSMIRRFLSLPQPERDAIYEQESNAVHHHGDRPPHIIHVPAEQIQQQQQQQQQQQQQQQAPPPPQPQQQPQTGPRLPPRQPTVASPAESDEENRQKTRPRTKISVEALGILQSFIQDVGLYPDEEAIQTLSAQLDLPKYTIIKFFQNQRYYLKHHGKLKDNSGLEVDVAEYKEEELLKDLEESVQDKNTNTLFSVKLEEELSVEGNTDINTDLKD
Sequence of UniProt P46019 (P46019 whole entry): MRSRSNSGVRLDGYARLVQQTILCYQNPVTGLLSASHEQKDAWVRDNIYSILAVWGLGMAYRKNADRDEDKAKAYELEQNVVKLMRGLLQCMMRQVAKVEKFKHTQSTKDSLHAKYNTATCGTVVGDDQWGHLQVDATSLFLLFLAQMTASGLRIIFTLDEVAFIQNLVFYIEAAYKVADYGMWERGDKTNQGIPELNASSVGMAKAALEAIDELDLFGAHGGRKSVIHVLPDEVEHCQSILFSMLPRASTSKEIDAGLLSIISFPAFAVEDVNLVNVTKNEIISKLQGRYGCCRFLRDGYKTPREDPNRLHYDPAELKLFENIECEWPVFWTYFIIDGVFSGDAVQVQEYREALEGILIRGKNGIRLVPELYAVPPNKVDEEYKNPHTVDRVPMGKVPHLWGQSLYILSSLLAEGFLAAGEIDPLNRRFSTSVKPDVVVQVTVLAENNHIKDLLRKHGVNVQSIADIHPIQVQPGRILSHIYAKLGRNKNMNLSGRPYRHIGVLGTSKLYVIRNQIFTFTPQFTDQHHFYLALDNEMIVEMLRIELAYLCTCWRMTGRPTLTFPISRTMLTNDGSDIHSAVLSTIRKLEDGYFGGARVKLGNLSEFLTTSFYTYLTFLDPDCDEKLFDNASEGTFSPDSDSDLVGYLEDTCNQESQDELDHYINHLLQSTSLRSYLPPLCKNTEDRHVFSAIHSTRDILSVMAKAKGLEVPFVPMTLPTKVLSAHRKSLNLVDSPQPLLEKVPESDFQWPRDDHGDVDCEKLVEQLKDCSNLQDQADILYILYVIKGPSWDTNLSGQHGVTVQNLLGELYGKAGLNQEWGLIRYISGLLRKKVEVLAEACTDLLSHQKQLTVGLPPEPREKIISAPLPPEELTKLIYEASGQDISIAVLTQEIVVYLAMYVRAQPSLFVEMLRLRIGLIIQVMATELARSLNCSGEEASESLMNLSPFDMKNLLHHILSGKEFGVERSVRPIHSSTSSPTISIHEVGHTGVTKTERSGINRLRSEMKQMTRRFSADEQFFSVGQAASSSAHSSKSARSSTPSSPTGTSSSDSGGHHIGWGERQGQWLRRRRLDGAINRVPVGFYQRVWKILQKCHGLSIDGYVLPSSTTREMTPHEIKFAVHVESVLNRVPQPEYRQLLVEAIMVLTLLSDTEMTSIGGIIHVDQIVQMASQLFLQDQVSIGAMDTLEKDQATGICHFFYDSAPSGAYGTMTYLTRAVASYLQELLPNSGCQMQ
Sequence of UniProt P61204 (P61204 whole entry): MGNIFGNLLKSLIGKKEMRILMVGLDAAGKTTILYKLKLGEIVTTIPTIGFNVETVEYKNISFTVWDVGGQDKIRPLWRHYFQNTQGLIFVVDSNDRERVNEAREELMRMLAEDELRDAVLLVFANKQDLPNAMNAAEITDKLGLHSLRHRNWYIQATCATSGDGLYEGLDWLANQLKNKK
Sequence of UniProt P50990 (P50990 whole entry): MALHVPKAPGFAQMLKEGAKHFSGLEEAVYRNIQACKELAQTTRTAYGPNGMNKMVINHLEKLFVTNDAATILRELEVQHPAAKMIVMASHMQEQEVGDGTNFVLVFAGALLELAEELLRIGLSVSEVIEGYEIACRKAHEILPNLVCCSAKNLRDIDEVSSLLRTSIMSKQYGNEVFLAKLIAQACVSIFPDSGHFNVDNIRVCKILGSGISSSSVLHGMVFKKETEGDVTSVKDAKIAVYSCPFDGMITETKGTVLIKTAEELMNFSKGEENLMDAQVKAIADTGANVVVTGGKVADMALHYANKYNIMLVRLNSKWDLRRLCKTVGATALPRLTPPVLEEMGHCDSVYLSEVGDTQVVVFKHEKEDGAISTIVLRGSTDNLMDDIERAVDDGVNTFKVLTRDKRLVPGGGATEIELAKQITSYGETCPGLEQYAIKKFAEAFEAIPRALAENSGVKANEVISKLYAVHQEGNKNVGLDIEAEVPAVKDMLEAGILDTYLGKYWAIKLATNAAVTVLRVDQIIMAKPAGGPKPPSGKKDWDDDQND
Sequence of UniProt P60228 (P60228 whole entry): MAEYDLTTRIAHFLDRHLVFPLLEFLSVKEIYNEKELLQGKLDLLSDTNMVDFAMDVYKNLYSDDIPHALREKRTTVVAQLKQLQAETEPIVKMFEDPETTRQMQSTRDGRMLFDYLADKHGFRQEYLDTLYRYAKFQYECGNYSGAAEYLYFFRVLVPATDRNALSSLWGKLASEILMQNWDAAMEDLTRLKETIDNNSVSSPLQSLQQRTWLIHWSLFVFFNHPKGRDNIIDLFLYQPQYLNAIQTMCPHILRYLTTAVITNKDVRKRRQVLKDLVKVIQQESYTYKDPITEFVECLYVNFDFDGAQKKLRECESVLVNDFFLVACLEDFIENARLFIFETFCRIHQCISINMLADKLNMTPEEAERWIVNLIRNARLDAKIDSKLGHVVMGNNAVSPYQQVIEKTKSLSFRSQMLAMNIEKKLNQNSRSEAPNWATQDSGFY
Sequence of UniProt P06493 (P06493 whole entry, looked up): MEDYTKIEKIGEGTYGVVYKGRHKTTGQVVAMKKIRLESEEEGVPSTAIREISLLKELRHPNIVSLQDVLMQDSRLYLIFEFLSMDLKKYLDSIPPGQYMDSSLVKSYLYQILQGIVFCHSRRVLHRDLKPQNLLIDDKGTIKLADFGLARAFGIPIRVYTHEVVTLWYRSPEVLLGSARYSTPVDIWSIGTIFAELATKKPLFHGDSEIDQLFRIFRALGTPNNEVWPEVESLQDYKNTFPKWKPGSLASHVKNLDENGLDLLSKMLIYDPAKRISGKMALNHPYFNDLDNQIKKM

Target	NP40-soluble protein abundance (concentration: 1mM)	NP40-soluble protein abundance (concentration: 2mM)	NP40-soluble protein abundance (concentration: 4mM)	NP40-soluble protein abundance (concentration: 6mM)	NP40-soluble protein abundance (concentration: 8mM)	NP40-soluble protein abundance (concentration: 10mM)
UniProt Q01543|Q01543-3|Q01543-2	0.989 ± 0.05	0.997 ± 0.013	0.996 ± 0.032	1.01 ± 0.048	0.969 ± 0.033	0.9608 ± 0.0033
RHOA (UniProt P61586)	0.996 ± 0.14	1.01 ± 0.078	0.968 ± 0.06	1.09 ± 0.069	0.939 ± 0.023	0.944 ± 0.027
UniProt Q06787-5|Q06787-6|Q06787-8|Q06787|Q06787-3|Q06787-7|Q06787-9|R9WNI0	1.16 ± 0.14	1.27 ± 0.1	1.56 ± 0.17	1.83 ± 0.13	2.14 ± 0.19	2.48 ± 0.15
CTBS (UniProt Q01459)	0.951 ± 0.04	0.98 ± 0.028	0.939 ± 0.038	0.957 ± 0.038	0.932 ± 0.032	0.955 ± 0.013
UniProt P49903|P49903-2	1 ± 0.039	0.992 ± 0.02	0.962 ± 0.049	0.979 ± 0.068	0.966 ± 0.052	0.96 ± 0.042
POLR3D (UniProt P05423)	0.986 ± 0.095	0.962 ± 0.062	0.949 ± 0.071	0.963 ± 0.12	0.965 ± 0.064	0.963 ± 0.065
HSP90AB1 (UniProt P08238)	1.01 ± 0.063	0.99 ± 0.052	0.983 ± 0.05	0.928 ± 0.069	0.953 ± 0.022	0.964 ± 0.064
CTDSPL2 (UniProt Q05D32)	1.13 ± 0.11	1.13 ± 0.07	1.27 ± 0.09	1.32 ± 0.082	1.33 ± 0.14	1.47 ± 0.03
UniProt P61225	1.01 ± 0.074	0.921 ± 0.091	0.92 ± 0.082	0.846 ± 0.11	0.932 ± 0.065	0.932 ± 0.016
UniProt P06493	1.05 ± 0.054	1.06 ± 0.053	1.03 ± 0.063	1.03 ± 0.1	1.05 ± 0.058	1.05 ± 0.015
PHKA2 (UniProt P46019)	0.975 ± 0.071	0.9386 ± 0.0054	0.92 ± 0.033	0.932 ± 0.087	0.95 ± 0.028	0.919 ± 0.029
PRIM2 (UniProt P49643)	1.03 ± 0.057	1.02 ± 0.025	1.02 ± 0.032	1 ± 0.034	1.02 ± 0.028	1.03 ± 0.047
UniProt P38398|P38398-7|P38398-4|P38398-8	1.02 ± 0.011	1.05 ± 0.071	1.03 ± 0.035	1.03 ± 0.086	1.02 ± 0.081	1.06 ± 0.03
IGHMBP2 (UniProt P38935)	1.41 ± 0.11	1.59 ± 0.088	1.84 ± 0.09	2.01 ± 0.13	2.19 ± 0.2	2.4 ± 0.14
UniProt P11388|P11388-2|P11388-3|P11388-4	1.31 ± 0.066	1.41 ± 0.062	1.64 ± 0.06	1.76 ± 0.074	1.99 ± 0.11	2.03 ± 0.14
RBM34 (UniProt P42696)	1.16 ± 0.026	1.21 ± 0.059	1.4 ± 0.097	1.57 ± 0.1	1.7 ± 0.18	1.85 ± 0.21
DCK (UniProt P27707)	0.955 ± 0.067	0.98 ± 0.052	0.914 ± 0.046	0.935 ± 0.093	0.933 ± 0.03	0.948 ± 0.044
UniProt Q01082|Q01082-3	0.887 ± 0.029	0.899 ± 0.014	0.928 ± 0.03	1.05 ± 0.037	1.04 ± 0.06	1.07 ± 0.048
CTCF (UniProt P49711)	1.02 ± 0.027	0.993 ± 0.036	0.972 ± 0.034	0.895 ± 0.046	0.927 ± 0.032	0.894 ± 0.027
PFN1 (UniProt P07737)	0.941 ± 0.059	0.934 ± 0.049	0.918 ± 0.027	0.92 ± 0.059	0.891 ± 0.015	0.911 ± 0.034
UniProt P09471-2	1.04 ± 0.059	0.979 ± 0.043	0.949 ± 0.052	0.975 ± 0.1	0.9637 ± 0.0096	0.969 ± 0.014
HMGN2 (UniProt P05204)	1.06 ± 0.36	1.27 ± 0.42	1.29 ± 0.44	1.67 ± 0.9	1.55 ± 0.41	2.08 ± 1.5
UniProt Q01826|Q01826-2	0.952 ± 0.051	0.96 ± 0.023	0.919 ± 0.039	0.96 ± 0.031	0.928 ± 0.02	0.922 ± 0.011

Target	NP40-soluble protein abundance (concentration: 1mM)	NP40-soluble protein abundance (concentration: 2mM)	NP40-soluble protein abundance (concentration: 4mM)	NP40-soluble protein abundance (concentration: 6mM)	NP40-soluble protein abundance (concentration: 8mM)	NP40-soluble protein abundance (concentration: 10mM)
UniProt P67870|Q5SRQ6	0.972 ± 0.024	1 ± 0.021	1.013 ± 0.0063	1.05 ± 0.067	1.07 ± 0.019	1.04 ± 0.017
UniProt P26368|P26368-2	1.96 ± 0.078	1.99 ± 0.078	2.01 ± 0.076	2.06 ± 0.032	2.11 ± 0.079	2.09 ± 0.12
UniProt P35251|P35251-2	1.23 ± 0.086	1.36 ± 0.093	1.45 ± 0.1	1.58 ± 0.11	1.51 ± 0.069	1.56 ± 0.084
UniProt O95639|O95639-2|O95639-3	1.3 ± 0.028	1.38 ± 0.046	1.52 ± 0.06	1.64 ± 0.1	1.7 ± 0.039	1.73 ± 0.078
UniProt P60228	0.999 ± 0.024	0.999 ± 0.051	1.08 ± 0.035	1.23 ± 0.063	1.34 ± 0.073	1.49 ± 0.12
CDKN2D (UniProt P55273)	0.959 ± 0.065	0.928 ± 0.036	0.953 ± 0.046	0.953 ± 0.019	0.951 ± 0.024	0.872 ± 0.045
SNRPA (UniProt P09012)	1.01 ± 0.067	0.989 ± 0.09	0.973 ± 0.093	0.984 ± 0.1	0.992 ± 0.032	0.97 ± 0.006
FXR2 (UniProt P51116)	1.68 ± 0.23	1.77 ± 0.15	2.06 ± 0.29	2.24 ± 0.27	2.26 ± 0.3	2.33 ± 0.26
UniProt P42285	1.07 ± 0.07	1.06 ± 0.035	1.09 ± 0.033	1.07 ± 0.031	1.2 ± 0.013	1.21 ± 0.066
ATF1 (UniProt P18846)	0.986 ± 0.2	0.951 ± 0.033	1.02 ± 0.14	0.999 ± 0.054	0.97 ± 0.074	0.917 ± 0.068
ACSL3 (UniProt O95573)	1.02 ± 0.05	1.05 ± 0.028	1.03 ± 0.036	1 ± 0.11	1.03 ± 0.041	1.01 ± 0.031
CST3 (UniProt P01034)	0.964 ± 0.083	0.971 ± 0.063	1 ± 0.11	1.03 ± 0.11	1.05 ± 0.15	1.05 ± 0.14
CCT8 (UniProt P50990)	0.976 ± 0.029	0.909 ± 0.033	0.823 ± 0.036	0.86 ± 0.12	0.842 ± 0.081	0.835 ± 0.063
UniProt Q03933-2|Q03933	0.912 ± 0.029	1.05 ± 0.065	1.05 ± 0.2	1.09 ± 0.17	1.04 ± 0.048	1.01 ± 0.051
GSTM2 (UniProt P28161)	0.96 ± 0.07	0.952 ± 0.054	0.886 ± 0.043	0.889 ± 0.035	0.911 ± 0.058	0.861 ± 0.056
SOAT1 (UniProt P35610)	1.02 ± 0.042	1 ± 0.028	0.999 ± 0.055	0.97 ± 0.029	1.03 ± 0.019	0.971 ± 0.041
UniProt P49748|P49748-3	0.997 ± 0.081	0.989 ± 0.064	0.983 ± 0.027	0.934 ± 0.083	0.986 ± 0.015	0.973 ± 0.045
UniProt P51114|P51114-2	1.644 ± 0.0088	1.79 ± 0.041	2.03 ± 0.048	2.17 ± 0.11	2.32 ± 0.039	2.4 ± 0.045
XRCC5 (UniProt P13010)	1.04 ± 0.055	1.01 ± 0.051	0.996 ± 0.039	0.961 ± 0.076	1 ± 0.024	0.993 ± 0.057
P0DN76|Q01081|Q01081-2 (UniProt Q01081+P0DN76)	2.11 ± 0.23	2.14 ± 0.2	2.22 ± 0.17	2.36 ± 0.16	2.27 ± 0.11	2.24 ± 0.17
VAMP7 (UniProt P51809)	0.955 ± 0.046	0.958 ± 0.05	0.938 ± 0.028	0.894 ± 0.1	0.943 ± 0.044	0.945 ± 0.044
IDH1 (UniProt O75874)	0.993 ± 0.056	0.988 ± 0.038	0.94 ± 0.052	0.94 ± 0.081	0.957 ± 0.04	0.949 ± 0.027
ARF3 (UniProt P61204)	1.05 ± 0.21	1.01 ± 0.17	1.04 ± 0.13	0.961 ± 0.23	1.05 ± 0.073	0.996 ± 0.08
